Reference: PubChem BioAssay AID1159580 (chemical genetic matrix, 2015)
Where “and” joins values, the source holds several entries; their conditions need not be identical. Identical values can stand only once. The whole screen tested about 5,500 compounds, of which about 2,000 (36%) were called active. Roughly 18% stayed inconclusive and do not appear here. No stated cut-off is given here; in the data, active means normalized growth mostly below about 0.91 (no sharp cut-off); inconclusive means no clear call, values can overlap the other calls; inactive means mostly above about 0.92. This is one part of the list.

Experiment: chemical genetic growth profiling, strain panel (AID 1159580);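 further: tested at 20 µM; growth read once vehicle control cultures reached saturation at 30 °C; 1 = growth at the plate median or of vehicle wells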
Conditions: S. cerevisiae deletion strains, growth OD

Measured: normalized growth

Oc1ccc(/C=C/c2cc(O)cc(O)c2)cc1
0.406 (active) and 1.01 (inactive): locus YJL095W, strain BCK1, stronger effect = lower value
0.892 (active) and 0.981 (inactive): locus YHR030C, strain SLT2, stronger effect = lower value
inactive: locus YAL013W, strain DEP1, stronger effect = lower value 0.972 and 1.02 | locus YAL021C, strain ccr4, stronger effect = lower value 0.995 | locus YAL026C, strain drs2, stronger effect = lower value 0.978 | locus YAL030W, strain snc1, stronger effect = lower value 0.99 | locus YAL040C, strain CLN3, stronger effect = lower value 0.987 | locus YBL061C, strain skt5, stronger effect = lower value 0.992 | locus YBR009C, strain hhf1, stronger effect = lower value 0.968 | locus YBR021W, strain FUR4, stronger effect = lower value 0.961 | locus YBR023C, strain chs3, stronger effect = lower value 0.99 | locus YBR171W, strain sec66, stronger effect = lower value 1.01 | locus YBR229C, strain ROT2, stronger effect = lower value 1.02 | locus YBR231C, strain swc5, stronger effect = lower value 0.988 | locus YBR279W, strain paf1, stronger effect = lower value 0.988 | locus YCL011C, strain gbp2, stronger effect = lower value 0.996 | locus YCL016C, strain dcc1, stronger effect = lower value 0.99 | locus YCL029C, strain bik1, stronger effect = lower value 0.929 | locus YCL061C, strain MRC1 (second series), stronger effect = lower value 0.987 | locus YCL061C, strain MRC1, stronger effect = lower value 0.99 | locus YCL069W, strain vba3, stronger effect = lower value 1.01 | locus YCR088W, strain abp1, stronger effect = lower value 1 | locus YDL005C, strain med2, stronger effect = lower value 0.999 | locus YDL035C, strain GPR1, stronger effect = lower value 0.939 | locus YDL040C, strain nat1, stronger effect = lower value 0.982 | locus YDL074C, strain BRE1, stronger effect = lower value 0.867 | locus YDL101C, strain DUN1, stronger effect = lower value 0.999 | locus YDL134C, strain PPH21, stronger effect = lower value 0.982 | locus YDL185W, strain tfp1, stronger effect = lower value 0.939 | locus YDR001C, strain nth1, stronger effect = lower value 0.999 | locus YDR069C, strain doa4, stronger effect = lower value 0.988 | locus YDR150W, strain NUM1, stronger effect = lower value 0.985 | locus YDR159W, strain sac3, stronger effect = lower value 0.954 | locus YDR162C, strain NBP2, stronger effect = lower value 0.948 | locus YDR297W, strain sur2, stronger effect = lower value 0.977 | locus YDR318W, strain mcm21, stronger effect = lower value 0.983 | locus YDR334W, strain swr1, stronger effect = lower value 0.997 | locus YDR335W, strain msn5, stronger effect = lower value 1.01 | locus YDR363W, strain ESC2, stronger effect = lower value 1.01 | locus YDR388W, stronger effect = lower value 0.962 | locus YDR392W, strain spt3, stronger effect = lower value 0.842 | locus YEL003W, strain gim4, stronger effect = lower value 0.992 | locus YEL037C, strain rad23, stronger effect = lower value 1.01 | locus YEL061C, strain CIN8 (second series), stronger effect = lower value 1.01 | locus YEL061C, strain CIN8, stronger effect = lower value 0.986 | locus YER002W, strain NOP16, stronger effect = lower value 0.98 | locus YER015W, strain faa2, stronger effect = lower value 0.986 | locus YER016W, strain bim1, stronger effect = lower value 0.994 | locus YER110C, stronger effect = lower value 0.98 | locus YER111C, strain swi4, stronger effect = lower value 1.01 | locus YER155C, strain BEM2 (second series), stronger effect = lower value 0.986 | locus YER155C, strain BEM2, stronger effect = lower value 1.02 | locus YER167W, strain BCK2, stronger effect = lower value 1.01 | locus YFR010W, strain ubp6, stronger effect = lower value 0.984 | locus YGL167C, strain pmr1, stronger effect = lower value 0.978 | locus YGL173C, strain kem1, stronger effect = lower value 0.994 | locus YGL227W, strain vid30, stronger effect = lower value 0.991 | locus YGL240W, strain doc1, stronger effect = lower value 1 | locus YGL248W, strain PDE1, stronger effect = lower value 0.965 | locus YGL253W, strain hxk2, stronger effect = lower value 0.968 | locus YGR078C, strain PAC10, stronger effect = lower value 0.959 | locus YGR135W, strain pre9, stronger effect = lower value 0.936 | locus YGR252W, strain gcn5, stronger effect = lower value 0.853 | locus YHR013C, strain ard1, stronger effect = lower value 1.04 | locus YHR027C, strain rpn1, stronger effect = lower value 0.989 | locus YHR079C, strain IRE1 (second series), stronger effect = lower value 0.981 | locus YHR079C, strain IRE1, stronger effect = lower value 0.978 | locus YHR094C, strain hxt1, stronger effect = lower value 0.981 | locus YHR129C, strain ARP1, stronger effect = lower value 0.972 | locus YHR142W, strain chs7, stronger effect = lower value 0.987 | locus YHR200W, strain rpn10, stronger effect = lower value 0.93 | locus YIL066C, strain RNR3, stronger effect = lower value 0.987 | locus YIL073C, strain SPO22, stronger effect = lower value 0.896 | locus YIL125W, strain kgd1, stronger effect = lower value 0.952 | locus YIR030C, strain dcg1, stronger effect = lower value 0.964 | locus YJL092W, strain hpr5, stronger effect = lower value 0.995 | locus YJL095W, strain BCK1 (second series), stronger effect = lower value 0.987 | locus YJL115W, strain asf1, stronger effect = lower value 1 | locus YJL129C, strain trk1, stronger effect = lower value 0.903 | locus YJL134W, strain LCB3, stronger effect = lower value 1.01 | locus YJL154C, strain vps35, stronger effect = lower value 1 | locus YJL164C, strain tpk1, stronger effect = lower value 1.01 | locus YJL166W, strain qcr8, stronger effect = lower value 0.998 | locus YJL168C, strain set2, stronger effect = lower value 0.973 | locus YJL187C, strain SWE1 (second series), stronger effect = lower value 0.934 | locus YJL187C, strain SWE1, stronger effect = lower value 0.986 | locus YJR043C, strain POL32, stronger effect = lower value 0.946 | locus YJR066W, strain TOR1, stronger effect = lower value 0.939 | locus YJR075W, strain HOC1, stronger effect = lower value 0.986 and 1.01 | locus YKL068W, stronger effect = lower value 0.977 | locus YKL085W, strain MDH1 (second series), stronger effect = lower value 0.982 | locus YKL085W, strain MDH1, stronger effect = lower value 0.982 | locus YKL160W, strain elf1, stronger effect = lower value 1 | locus YKL190W, strain CNB1, stronger effect = lower value 0.992 | locus YKR026C, strain gcn3, stronger effect = lower value 0.991 | locus YKR091W, strain srl3, stronger effect = lower value 0.995 | locus YLL001W, strain dnm1, stronger effect = lower value 1.01 | locus YLL026W, stronger effect = lower value 0.99 | locus YLL041C, strain sdh2, stronger effect = lower value 0.991 | locus YLR027C, strain aat2, stronger effect = lower value 0.994 | locus YLR039C, strain RIC1, stronger effect = lower value 0.87 | locus YLR058C, strain SHM2, stronger effect = lower value 0.972 | locus YLR102C, strain apc9, stronger effect = lower value 0.997 | locus YLR113W, strain HOG1, stronger effect = lower value 1.04 | locus YLR221C, strain rsa3, stronger effect = lower value 0.972 | locus YLR258W, strain gsy2, stronger effect = lower value 0.986 | locus YLR262C, strain YPT6, stronger effect = lower value 0.877 | locus YLR268W, strain sec22, stronger effect = lower value 0.894 | locus YLR320W, strain mms22, stronger effect = lower value 0.971 | locus YLR330W, strain CHS5, stronger effect = lower value 0.998 | locus YLR342W, strain FKS1 (second series), stronger effect = lower value 0.946 | locus YLR342W, strain FKS1, stronger effect = lower value 0.993 | locus YLR357W, strain rsc2, stronger effect = lower value 0.976 | locus YLR370C, strain arc18, stronger effect = lower value 1.01 | locus YLR384C, strain iki3, stronger effect = lower value 0.996 | locus YML016C, strain PPZ1, stronger effect = lower value 0.993 | locus YML032C, strain rad52, stronger effect = lower value 0.938 | locus YML120C, strain ndi1, stronger effect = lower value 0.956 | locus YML124C, strain tub3, stronger effect = lower value 0.993 | locus YMR058W, strain fet3, stronger effect = lower value 0.975 | locus YMR078C, strain ctf18, stronger effect = lower value 0.96 | locus YMR125W, strain sto1, stronger effect = lower value 0.999 | locus YMR129W, stronger effect = lower value 0.996 | locus YMR205C, strain PFK2, stronger effect = lower value 0.976 | locus YMR223W, strain ubp8, stronger effect = lower value 0.923 | locus YMR231W, strain pep5, stronger effect = lower value 1 | locus YMR263W, strain SAP30, stronger effect = lower value 0.997 | locus YNL067W, strain RPL9B, stronger effect = lower value 0.979 | locus YNL071W, strain lat1, stronger effect = lower value 0.988 | locus YNL175C, strain NOP13, stronger effect = lower value 0.958 | locus YNL183C, strain NPR1, stronger effect = lower value 0.962 | locus YNL197C, strain WHI3, stronger effect = lower value 0.966 | locus YNL209W, strain ssb2, stronger effect = lower value 0.979 | locus YNL224C, strain SQS1, stronger effect = lower value 0.974 | locus YNL233W, strain BNI4, stronger effect = lower value 0.924 | locus YNL248C, strain rpa49, stronger effect = lower value 0.983 | locus YNL250W, strain rad50, stronger effect = lower value 0.971 | locus YNL271C, strain bni1, stronger effect = lower value 0.951 | locus YNL298W, strain CLA4, stronger effect = lower value 0.92 | locus YNL307C, strain MCK1, stronger effect = lower value 0.99 | locus YNL322C, strain KRE1 (second series), stronger effect = lower value 0.998 | locus YNR049C, strain mso1, stronger effect = lower value 1.01 | locus YOL012C, strain htz1 0.774 | locus YOR001W, strain rrp6, stronger effect = lower value 0.985 | locus YOR061W, strain CKA2, stronger effect = lower value 0.995 | locus YOR069W, strain VPS5, stronger effect = lower value 0.998 | locus YOR070C, strain gyp1, stronger effect = lower value 0.986 | locus YOR080W, strain dia2, stronger effect = lower value 0.994 | locus YOR083W, strain WHI5 (second series), stronger effect = lower value 0.98 | locus YOR083W, strain WHI5, stronger effect = lower value 0.965 | locus YOR106W, strain vam3, stronger effect = lower value 0.982 | locus YOR136W, strain idh2, stronger effect = lower value 0.965 | locus YOR144C, strain elg1, stronger effect = lower value 0.963 | locus YOR231W, strain MKK1, stronger effect = lower value 0.98 | locus YOR265W, strain rbl2, stronger effect = lower value 0.985 | locus YOR270C, strain vph1, stronger effect = lower value 0.963 | locus YOR290C, strain snf2, stronger effect = lower value 0.95 | locus YOR316C, strain cot1, stronger effect = lower value 0.982 | locus YPL051W, strain arl3, stronger effect = lower value 0.983 | locus YPL055C, strain LGE1, stronger effect = lower value 0.894 | locus YPL078C, strain atp4, stronger effect = lower value 0.994 | locus YPL106C, strain sse1, stronger effect = lower value 1.02 | locus YPL240C, strain hsp82, stronger effect = lower value 0.988 | locus YPL241C, strain CIN2, stronger effect = lower value 0.985 | locus YPL256C, strain CLN2, stronger effect = lower value 0.975 | locus YPR119W, strain clb2, stronger effect = lower value 0.981 | locus YPR141C, strain kar3, stronger effect = lower value 0.973 | locus YPR167C, strain met16, stronger effect = lower value 0.978
active: locus YDL192W, strain arf1, stronger effect = lower value 0.865 | locus YDR101C, strain arx1, stronger effect = lower value 0.873 | locus YDR137W, strain rgp1, stronger effect = lower value 0.681 | locus YDR195W, strain ref2 1.18 [resistant] | locus YDR502C, strain sam2, stronger effect = lower value 0.895 | locus YGL078C, strain dbp3, stronger effect = lower value 0.895 | locus YGL086W, strain mad1, stronger effect = lower value 0.897 | locus YKL009W, strain mrt4, stronger effect = lower value 0.779 | locus YKR001C, strain vps1, stronger effect = lower value 0.692 | locus YLR262C, strain YPT6 (second series), stronger effect = lower value 0.822 | locus YLR371W, strain rom2, stronger effect = lower value 0.766 | locus YLR418C, strain cdc73, stronger effect = lower value 0.686 | locus YMR307W, strain GAS1, stronger effect = lower value 0.538 | locus YNR052C, strain pop2, stronger effect = lower value 0.833 | locus YOL147C, strain pex11, stronger effect = lower value 0.926 | locus YOR184W, strain ser1, stronger effect = lower value 0.729 | locus YPR163C, strain tif3, stronger effect = lower value 0.909 | strain wtn01, stronger effect = lower value 0.895
